# Compounds with a hit are over-represented: about 11% of the library has one in this group of screens.
# VDR inhibitor = vitamin D3 receptor (human) inhibition | VDR-SRC2-3 peptide fluorescence polarization, 2 h | Potency, µM, for inactives: max response, negative = inhibition, most hits filed as inhibitors | 0.93% of 400,000 active | AID 504847; note: % is set by controls: 0 for no effect and ±100 for the full control effect
#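 Fluorescence polarization assay measuring small-molecule disruption of VDR binding to the coregulator peptide SRC2-3. Compounds were pin-transferred (23 nl) into the reagent mix and incubated 2 h at room temperature before reading.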
# JMJD2A Tudor = JMJD2A Tudor domain (human) inhibition; O75164; AlphaScreen JMJD2A-Tudor / H3K4me3 peptide binding; Potency, µM (doses to about 114 µM), for inactives: at the top dose activity change, negative = inhibition, actives largely listed as inhibitors; 4.4% of 390,000 active; AID 504339; note: % is set by controls: 0 for no effect and ±100 for the full control effect; nearly all actives have a fitted effect of over 50% in size
# G9a inh = G9a (human) methyltransferase inhibition; Q96KQ7; G9a H3K9 monomethylation, AlphaScreen, 2 h; Potency, µM (highest dose often 102 µM), for the others: at the highest dose activity, negative = inhibition, most hits filed as inhibitors; 8.8% of 350,000 active; AID 504332; note: % is set by controls: 0 for no effect and ±100 for the full control effect; nearly all actives have a fitted effect of over 75% in size
#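 Compounds were preincubated with 20 nM G9a for 15 min, after which biotinylated H3K9 peptide (500 nM) and SAM (20 uM) started a 2 h room-temperature reaction. Monomethylated product was quantified by antibody-based AlphaScreen chemiluminescence.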
# BAZ2B block = inhibitors of human BAZ2B bromodomain; AID 504333; AlphaScreen BAZ2B-H3K14Ac peptide displacement; 4.4% of 360,000 active; Potency, µM (titrated, usually from 114 µM), for inactives: at the top dose activity change, negative = inhibition, actives largely listed as inhibitors; Q9UIF8; note: % is set by controls: 0 for no effect and ±100 for the full control effect; nearly all actives have a fitted effect of over 60% in size
#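 Protein-peptide AlphaScreen: BAZ2B 50 nM, b-H3K14Ac 50 nM, 1x PBS pH 7.4 + 0.01% Tween-20. Preincubation 30 min RT; cpd 30 min RT (top 110 uM); beads 20 min RT, light-protected.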
# HP1b binding inh = HP1-beta chromodomain-methylated histone interaction inhibition | AlphaScreen HP1-beta / biotin-H3K9me3 peptide binding | P83916 | 0.56% of 390,000 active | AID 540317 | Potency, µM (top dose mostly 114 µM), inactives show at the top dose activity change, negative = inhibition, hits mostly inhibitors; note: nearly all actives have a fitted effect of over 70% in size
#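 HP1-beta protein (50 nM final) preincubated 30 min at room temperature with biotinylated H3(1-18)K9me3 peptide (50 nM) in PBS pH 7.4, 0.01% Tween-20, then compound added for 30 min. AlphaScreen streptavidin donor/nickel chelate acceptor beads (10 ug/mL final), 30 min dark, luminescence read.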
# PLK1 PBD inh = PLK1 (human) polo-box domain binding inhibition. P53350. Plk1 PBD binding of FITC phosphopeptide, fluorescence polarization. Potency, µM, without a hit: max response, negative = inhibition, most hits filed as inhibitors. 2.8% of 360,000 active. AID 720504; note: series mostly up to about 57 µM; % is set by controls: 0 for no effect and ±100 for the full control effect; nearly all actives have a fitted effect of over 65% in size
# * hit, by the source's call; ? = inconclusive; nt = not tested or not shown; [ ] = remark or other dose. Calls come from the whole dose curve; as a rule, active = well fitted curve in the direction sought with a large enough effect; inconclusive = small, poorly fitted or top-dose-only effect, or another doubt; inactive = no such curve, though single readings can be large; an effect the other way counts as inactive or inconclusive. Potency is the fitted concentration of half-maximal effect.
SMILES,VDR inhibitor,JMJD2A Tudor,G9a inh,BAZ2B block,HP1b binding inh,PLK1 PBD inh
CC(=O)CCc1ccc(OCC(O)CNCCOc2ccc(C)cc2)cc1 (stereo unspecified),-5%,-13%,2%,0%,12%,-3%
CC12CCC(=O)N1C(C(=O)NNC(=O)COc1ccccc1F)CS2 (stereo unspecified),10%,-19%,11%[59 µM],-3%,14%,-5%
CC(C)Oc1ccc(Cc2cnc(=S)[nH]c2N)cc1,-27%,-15%,50µM*,-18%,40%,?
CCN(CC)c1ccc(NS(=O)(=O)c2ccc(-c3cnc(C4CC4)o3)cc2)c(C)c1,11%,18µM*,?,14µM*,?,nt
CC1CCN(C(=O)C2CCN(CCCc3ccccc3)CC2)CC1,nt,nt,14µM*,?,nt,nt
Cc1ccc(NC(=O)c2ccc3c(c2)CCN3S(C)(=O)=O)cc1C,?,16µM*,18%[59 µM],-4%,-13%,3µM*
Cc1nn(C)cc1CN(C)Cc1ccc(OCC(O)CN2CCCCC2)cc1 (stereo unspecified),-12%,1%[11.4 µM],5%,3%,45%,-2%
CS(=O)(=O)N1CCC(C(=O)O)CC1,-2%,-13%,0%,5.6µM*,13%,-10%
Cc1noc(C)c1COC(=O)CCOc1ccccc1,10%,-3%,-2%,26%,21%,-5%
COc1ccccc1NC(=O)C1=C(C)Nc2nc(SCc3ccccc3C)nn2C1CC(C)C (stereo unspecified),36%,-17%,-29%[59 µM],-1%,7%,nt
Nc1ccc2nc(-c3ccc(-c4nc5ccc(N)cc5[nH]4)cc3)[nH]c2c1,54%,-33%,5%,?,19%,1%
O=C(CNCc1cccc(Cl)c1)N1CCc2ccccc2C1,-1%,20µM*,14µM*,56µM*,-37%,-5%
Cc1ccc(C(OCC(C)(C)C[N+](C)(C)C)c2ccccc2)cc1 (stereo unspecified),-4%,22µM*,35%[59 µM],-10%,17%,-11%
CCOC(=O)c1c(NC(=O)CSc2nc3ccc(OC)cc3[nH]2)sc2c1CC(C)(C)NC2(C)C,-2%,?,50µM*,-4%,-13%,1%
COc1ccc(C)cc1NC(=O)CNC(c1ccccc1)c1ccccc1,0%,15%,60%,15%,47%,6%
CCCCNC(=O)CSc1cc(=O)n(C)c2ccccc12,-2%,-11%[11.4 µM],-22%[12.7 µM],-3%,-13%,27µM*
Cc1cn([C@H]2C[C@H](O)[C@@H](/C=C/C(=O)NCCN3CCOCC3)O2)c(=O)[nH]c1=O,nt,nt,nt,nt,nt,-12%
Cc1ccc(F)cc1NC(=O)CCc1c(C)nn(-c2ccc(N3CCCC3)nn2)c1C,13%,-15%,5%[59 µM],-15%,56%,nt
O=C(Nc1ccc(N2CCOCC2)cc1)c1cc2c(s1)CCCCC2,-14%,79µM*,32µM*,?,?,-15%
C=CCN1C(=O)C(CC(=O)Nc2ccccc2)N(Cc2ccccn2)C1=S (stereo unspecified),-1%,-14%,25%[59 µM],-12%,38%,-11%
COc1ccc(N=Nc2cnc(C)nc2-c2ccccc2)cc1,0%,40µM*,14µM*,20µM*,-66%,0%
COc1ccccc1CNC(=O)CCNC(=O)Cn1cnc2ccccc2c1=O,0%,1%,-1%[2.33 µM],7%,41%,-1%
Clc1ccccc1N1CCN(Cc2nnc(-c3ccccc3)o2)CC1,7%,-14%,-3%[59 µM],-1%,20%,nt
Cc1cc(Cl)ccc1NC(=O)COC(=O)c1cc([N+](=O)[O-])ccc1N1CCOCC1,-6%,?,56µM*,-28%,-23%,-10%
O=C(NCc1n[nH]c(=S)n1-c1ccc(Br)cc1)c1ccc(S(=O)(=O)N2CCCCC2)cc1,-4%,-33%,7.9µM*,-19%,-15%,-15%
COc1ccc(C2=NOC3(CC(=O)N(c4ccc5ccccc5c4)C3=O)C2)c(OC)c1 (stereo unspecified),1%,50µM*,?,?,-20%,-14%
O=[N+]([O-])c1ccccc1N(S(=O)(=O)c1ccccc1)S(=O)(=O)c1ccccc1,-3%,?,nt,nt,-5%,-5%
O=C(CCc1c[nH]c2ccccc12)NCc1ccc2c(c1)OCO2,12%,-14%,56µM*,?,15%,1%
